PubChem BioAssay AID1259374 (The Scripps Research Institute Molecular Screening Center, 2018)
The whole screen tested about 650,000 compounds, of which about 5,900 (0.91%) were called active. Cut-off read from the data, not from the text of the source: active = inhibition above about 50%; inactive = the rest. The sample as a whole holds a higher share of actives than the screen did.

The compounds below were run against Microphthalmia-associated transcription factor (Homo sapiens) (UniProt O75030) (assay: MITF inhibitors, primary screen, biochemical, AlphaScreen, human (AID 1259374;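 note: 0% = vehicle wells with protein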)). Conditions: AlphaScreen MITF homodimerization, bead proximity signal; at 2.6 µM; stronger effect = higher value.
Sequence of Microphthalmia-associated transcription factor (Homo sapiens) (O75030 whole entry, looked up): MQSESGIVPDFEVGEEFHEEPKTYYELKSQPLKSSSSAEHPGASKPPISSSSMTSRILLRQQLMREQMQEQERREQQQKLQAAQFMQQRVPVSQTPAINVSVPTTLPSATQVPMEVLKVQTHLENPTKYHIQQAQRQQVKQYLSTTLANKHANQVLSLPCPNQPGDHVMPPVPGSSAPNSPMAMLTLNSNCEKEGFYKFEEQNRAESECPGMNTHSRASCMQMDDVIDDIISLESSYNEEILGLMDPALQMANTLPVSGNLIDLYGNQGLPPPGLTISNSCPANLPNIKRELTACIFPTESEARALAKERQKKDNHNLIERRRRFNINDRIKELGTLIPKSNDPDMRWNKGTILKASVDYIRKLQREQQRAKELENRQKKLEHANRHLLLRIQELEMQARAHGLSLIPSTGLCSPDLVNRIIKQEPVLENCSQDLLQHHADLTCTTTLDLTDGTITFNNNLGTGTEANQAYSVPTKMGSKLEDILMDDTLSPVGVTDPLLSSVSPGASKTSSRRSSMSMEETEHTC
For `Cc1ccc(C)c(-n2c(SCCN3CCOCC3)nnc2-c2cccnc2)c1`, the inhibition was -3.61% (inactive).
For `CCOc1cc(CN2CCC(n3nccc3NC(=O)C(C)(C)C)CC2)ccc1OC`, the inhibition was -3.52% (inactive).
With `COc1ccc(C2C(C(C)=O)=C(C)N=c3s/c(=C\c4cc(C)n(-c5ccc(Cl)cc5)c4C)c(=O)n32)c(OC)c1` (configuration not stated) the inhibition was 0.25% (inactive).
For `CCOc1ccccc1CN1CCN(Cc2cccnc2)CC1CCO` (configuration not stated), the inhibition was 8.25% (inactive).
In the case of `COc1cc(OC)c(OC)cc1CN1CCN(c2ccccc2F)CC1`, the inhibition is reported as 24.1% (inactive).
For `CC(=O)C1=C(O)C(=O)N(CCCN(C)C)C1c1ccc(Br)cc1` (configuration not stated), the inhibition was 4.38% (inactive).
`O=C(N/N=C/c1cc(Br)ccc1O)c1cc(-c2cccs2)[nH]n1` was tested, and the inhibition was 17.6% (inactive).
For `COc1ccc2c(c1)CC(C(=O)Nc1ccc(-c3cn[nH]c3)cc1OCc1ccccc1)CO2` (configuration not stated), the inhibition was 62.3% (active).
In the case of `CC(CC(=O)N(CC(N)=O)C(C)C)c1ccccc1` (configuration not stated), the inhibition is reported as -5.95% (inactive).
`CCCS(=O)(=O)N1CCN(C(=O)c2cccs2)CC1` was tested, and the inhibition was 16.3% (inactive).
In the case of `CCN(CC)C(=O)C1CCCN(Cc2ccc([N+](=O)[O-])cc2)C1` (configuration not stated), the inhibition is reported as 27.7% (inactive).
With `O=C(COc1ccc(Cl)cc1Cl)Nc1cccc(Br)c1` the inhibition was -1.08% (inactive).
In the case of `Cc1c(C(=O)N2CCN(c3ccc(F)cc3)CC2)sc2ncn(CC(=O)N3CCC(C)CC3)c(=O)c12`, the inhibition is reported as 9.34% (inactive).
`O=C(c1cnn2c(C(F)(F)F)cc(-c3ccco3)nc12)N1CCN(C(c2ccccc2)c2ccccc2)CC1` was tested, and the inhibition was -6.87% (inactive).
With `COc1ccccc1/C=C(/C#N)c1nc2ccccc2[nH]1` the inhibition was 11.1% (inactive).
For `Oc1c(CN2CCOCC2)ccc(CN2CCOCC2)c1O`, the inhibition was 52% (active).
For `CC(C)(C)NCCOCCOc1ccc(I)cc1`, the inhibition was 40.6% (inactive).
`CN1CCN(CCC(=O)N/N=C/c2ccsc2)CC1` was tested, and the inhibition was 53.5% (active).
For `CN(c1ccccc1)S(=O)(=O)c1ccc(C(=O)N2CCc3ccccc32)cc1`, the inhibition was -6.36% (inactive).
`CCN(CC)C(=O)C(Cc1ccccc1)NCC(=O)Nc1ccc(C)cc1` (configuration not stated) was tested, and the inhibition was 10.3% (inactive).
For `COc1ccc(C(=O)NCCN2CCN(c3nc4c(C)c(C)ccc4s3)CC2)cc1`, the inhibition was 61.8% (active).
With `CC1(C(=O)O)NC(c2cc(Cl)cc(Cl)c2O)C2C(=O)N(c3ccccc3)C(=O)C21` (configuration not stated) the inhibition was -2.7% (inactive).
For `CSc1ccc(CN2CCN(S(=O)(=O)c3ccc([N+](=O)[O-])cc3)CC2)cc1`, the inhibition was 53.2% (active).
For `COc1ccc(C(=O)N2CCCCO2)cc1OC1CCN(C(C)=O)CC1`, the inhibition was 2.51% (inactive).
In the case of `CN(C)CCN1C(=O)C(=O)/C(=C(\O)c2ccc(S(=O)(=O)N(C)C)cc2)C1c1ccc(C(C)(C)C)cc1` (configuration not stated), the inhibition is reported as 13.9% (inactive).
`CC(=O)N1C(=O)C(=O)c2cc(Cl)ccc21` was tested, and the inhibition was -11.3% (inactive).
In the case of `Cc1cccc(OCCOCCN2CCC(C)CC2)c1C`, the inhibition is reported as 24.9% (inactive).
In the case of `O=C1CCCN1CCCNc1ccnc(Nc2nccc3ccccc23)n1`, the inhibition is reported as -1.07% (inactive).
With `COc1cc(/C=C/C(=O)OCC(N)=O)ccc1OCC#N` the inhibition was 6.64% (inactive).
With `NS(=O)(=O)c1ccc2nc(NC(=O)COc3ccccc3)sc2c1` the inhibition was 5.22% (inactive).
With `CCOc1cccc(C(=O)Nc2ccc3oc(-c4ccc(Cl)c(Cl)c4)nc3c2)c1` the inhibition was 4.15% (inactive).
`O=C(Nc1ccc(-c2cn3ccccc3n2)cc1)c1ccc(Br)o1` was tested, and the inhibition was 11.4% (inactive).
`CN(C)CCCNC(=O)C(=O)Nc1ccccc1F` was tested, and the inhibition was -6.25% (inactive).
With `COc1ccc(-c2ncc(C)c(NC3CCN(Cc4ccccc4)CC3)n2)cc1` the inhibition was 9.68% (inactive).
`COc1ccc(CN2CCCCC2)c(OC)c1` was tested, and the inhibition was -6.28% (inactive).
`COc1cccc(C(=O)NC(c2cccc([N+](=O)[O-])c2)c2cc(Cl)c3cccnc3c2O)c1` (configuration not stated) was tested, and the inhibition was 4.72% (inactive).
`CCOc1cc(CN2CCC(C(=O)NCCc3ccccc3)CC2)ccc1O` was tested, and the inhibition was -1.67% (inactive).
In the case of `COc1ccc(Cl)cc1-c1nc(SCC(=O)Nc2ccc([N+](=O)[O-])cc2C#N)n[nH]1`, the inhibition is reported as 5.04% (inactive).
In the case of `CCN(Cc1ccccc1)Cc1cc(OC)c(OC)c(OC)c1`, the inhibition is reported as 5.59% (inactive).
For `Cc1cc(SCC(=O)N2CCOCC2)nc2ccccc12`, the inhibition was 14.6% (inactive).
In the case of `CCN1CCN(CCOc2ccc(-c3ccccc3)cc2)CC1`, the inhibition is reported as 76.4% (active).
With `CCC1CCc2c(sc3nc(SCC(=O)Nc4ccc(Br)cc4)n(-c4ccccc4)c(=O)c23)C1` (configuration not stated) the inhibition was 10.8% (inactive).
For `CCc1cccc(CC)c1-n1c(CNC(=O)Cc2ccccc2)nnc1SCC(=O)Nc1ccc(OC)cc1`, the inhibition was -9.51% (inactive).
With `COC(=O)c1ccc(C2Nc3c(C(=O)OC)cccc3C3C=CCC32)cc1` (configuration not stated) the inhibition was 4.19% (inactive).
For `Clc1ccc(-c2csc(Nc3cccc4ccccc34)n2)cc1Cl`, the inhibition was 0.76% (inactive).
`Cc1sc(NC(=O)c2ccco2)c(C(c2ccccn2)N2CCN(C)CC2)c1C` (configuration not stated) was tested, and the inhibition was 12.4% (inactive).
With `O=C(Cn1cncn1)NCCCOc1cccc(CN2CCCCCCC2)c1` the inhibition was -3.47% (inactive).
In the case of `O=C(Nc1ccc(-c2ccncc2)c(C(F)(F)F)c1)C1COc2ccccc2O1` (configuration not stated), the inhibition is reported as 53.1% (active).
`Cc1ccc(C)c(NC(=S)N(Cc2ccccc2C)CC2CCC(C(=O)O)CC2)c1` (configuration not stated) was tested, and the inhibition was 13.3% (inactive).
In the case of `Cc1cccc(NC(=O)C(c2ccccc2)N2CCOCC2)c1` (configuration not stated), the inhibition is reported as 2.38% (inactive).
`O=C(NCCc1ccc(O)cc1)C1CCN(c2ccc(Nc3ccc4ncccc4c3)nn2)CC1` was tested, and the inhibition was 14.1% (inactive).
`Fc1ccc(-c2cccc3ccc(N4CCN(c5ncccn5)CC4)nc23)cc1` was tested, and the inhibition was 2.86% (inactive).
With `O=C(CSc1ccc(-c2ccccn2)nn1)Nc1ccccc1` the inhibition was 49.6% (inactive).
For `CN(C)CC(C)(C)CNCc1nnc(-c2ccccc2)o1`, the inhibition was 56.2% (active).
With `O=C(Cc1csc(Nc2ccc(Cl)cn2)n1)NCc1ccccc1Cl` the inhibition was 13.2% (inactive).
`CN(C)c1ccc(C2/C(=C(/O)c3ccccc3)C(=O)C(=O)N2CCO)cc1` (configuration not stated) was tested, and the inhibition was -0.75% (inactive).
In the case of `O=C1c2ccccc2C(O)N1Cc1ccccc1Cl` (configuration not stated), the inhibition is reported as 79.6% (active).
With `CCN(CC)C(=O)C1CCCN(Cc2cccc(Cl)c2)C1` (configuration not stated) the inhibition was 55.2% (active).
In the case of `O=C(c1ccc2c(c1)C(=O)N(Cc1cccnc1)C2=O)c1ccc2c(c1)C(=O)N(Cc1cccnc1)C2=O`, the inhibition is reported as 104% (active).
In the case of `Cc1cccc(CN2CCC(N3CCN(C(=O)c4cccs4)CC3)CCC2=O)c1` (configuration not stated), the inhibition is reported as -6.77% (inactive).
In the case of `CC1=C(C#N)C(=O)NC(=O)/C1=C\c1ccc(-c2ccc(Cl)c(C(=O)O)c2)o1`, the inhibition is reported as 77.7% (active).
For `COc1ccc(C(=O)N2CCc3c(nc(C)[nH]c3=O)C2)cc1Cn1nc(C)cc1C`, the inhibition was 4.03% (inactive).
For `Oc1c(C(c2ccccc2Cl)N2CCOCC2)sc2nc(-c3ccco3)nn12` (configuration not stated), the inhibition was 11.9% (inactive).
`COCCN(C(=O)CN1C(=O)c2ccccc2C1=O)C1(C(=O)Nc2ccccc2)CCCC1` was tested, and the inhibition was 11.4% (inactive).
In the case of `O=C(CCc1nnc(-c2ccccc2)o1)NC1(c2ccccc2)CC1`, the inhibition is reported as -2.49% (inactive).
`CCN1CCN(CCOCCOc2ccccc2OCc2ccccc2)CC1` was tested, and the inhibition was 80.8% (active).
In the case of `COc1cc(CN2CCN(Cc3ccc(C)cc3)CC2)c([N+](=O)[O-])cc1OC`, the inhibition is reported as 80.6% (active).
With `O=C(CN(Cc1cccs1)C(=O)c1nsc(Cl)c1Cl)NC1CCCC1` the inhibition was 11.8% (inactive).
With `Cc1cncn(CC(=O)NCCOc2ccccc2)c1=O` the inhibition was -1.97% (inactive).
`CCCCCOc1ccc(OC(=O)c2ccc(-c3ccc(CCC)cn3)cc2)cc1` was tested, and the inhibition was 57.3% (active).
In the case of `CS(=O)(=O)Nc1ccc(C(=O)Nc2ccc(Br)c(Cl)c2)cc1`, the inhibition is reported as 11.7% (inactive).
For `COc1ccccc1OCCOCCOc1ccccc1OC`, the inhibition was -12.3% (inactive).
For `COc1cccc(CN2CCN(CCOCCO)CC2)c1OC`, the inhibition was -6.67% (inactive).
In the case of `O=C(c1ccccc1)c1cccc(NC(=O)C2CCCCC2)c1`, the inhibition is reported as -1.02% (inactive).
For `CSc1ccccc1C(=O)NCc1c(C)ncc2c1CCN(C(=O)c1cc(C)oc1C)C2`, the inhibition was 12.3% (inactive).
`O=C1Nc2cc(C(=O)O)ccc2S/C1=C/c1ccccc1Cl` was tested, and the inhibition was 2.94% (inactive).
`O=C(CCS(=O)(=O)c1cccc2nonc12)N1CCCC1` was tested, and the inhibition was 11.4% (inactive).
With `CCOc1ccc(CN2CCCN(C)CC2)cc1` the inhibition was 60.4% (active).
With `O=C1C2C3CC(C(Br)C3Br)C2C(=O)N1C1CCCCC1` (configuration not stated) the inhibition was -2.53% (inactive).
`COc1cc(C2C3=C(Nc4[nH]c(=O)[nH]c(=O)c42)C(=O)CC(C)(C)C3)ccc1O` (configuration not stated) was tested, and the inhibition was -4.39% (inactive).
For `NC(=O)c1c(/N=C/c2ccc([N+](=O)[O-])cc2)sc2c1CCCC2`, the inhibition was 7.76% (inactive).
With `O=C(Cc1cccs1)N/N=C\C=C\c1ccco1` the inhibition was 64.5% (active).
For `C=CCC1(CC=C)CCCN1C(=O)CC1C(=O)NCCN1Cc1ccccc1C` (configuration not stated), the inhibition was 5.18% (inactive).
With `CCN(CC)S(=O)(=O)c1ccc(C(=O)NCCO)cc1` the inhibition was -0.2% (inactive).
`O=C1CCc2ccc(OCc3ccccc3F)cc21` was tested, and the inhibition was 12.2% (inactive).
With `CCNc1nc(NC(C)C)nc(OCCOC(C)=O)n1` the inhibition was -3.21% (inactive).
With `Cc1ccc(NC(=O)Cn2ccsc2=N)cc1F` the inhibition was 6.14% (inactive).
With `Cc1ccc(-c2c(C(=O)Nc3cccc(O)c3)oc(=O)c3ccccc23)cc1` the inhibition was 26.8% (inactive).
For `Cc1cccc(C(=O)Nc2ccc3oc(-c4ccc(Cl)c(Cl)c4)nc3c2)c1`, the inhibition was 6.63% (inactive).
In the case of `COc1ccc(CN2CCN(C(=O)c3cccc(Cl)c3)CC2)cc1OC`, the inhibition is reported as 27.7% (inactive).
For `O=C1OC(c2ccc(F)cc2)=N/C1=C/c1ccc([N+](=O)[O-])cc1`, the inhibition was 5.42% (inactive).
In the case of `COCCCNC(=O)Nc1ccc(Cl)c(Cl)c1`, the inhibition is reported as 9.41% (inactive).
